PERK inhibitor: blocks human PERK kinase; Q9NZJ5; CHO PERK-DD fusion, SEAP luminescence translation reporter; inhibition, % at 5.6 µM; 220,000 compounds, 0.17% hits;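 active means inhibition above the mean inhibition of all tested compounds plus 3 SD, set separately per screening campaign, cut at about 2.9% in these data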;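 further: PERK kinase domain activated by AP20187 dimerizer at 100 nM; 0% = DMSO with dimerizer and 100% = rapamycin at 8.4 µM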
PABP FP inh: PABP-poly(A) binding inhibition | P11940 | PABP-poly(A) RNA binding, fluorescence polarization | inhibition, % at 35 µM | 290,000 compounds, 1% hits | AID 2014;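 further: calls also rest on retests at 20 µM and on dose response follow-up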
eIF4E 4G PPI: inhibitors of eIF4E and eIF4G interaction in translation initiation | TR-FRET eIF4E-eIF4GI(517-606) binding, 2 h | inhibition, % at 21.7 µM | 220,000 compounds, 0.37% hits | AID 782;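 active means inhibition above about 30%, limit read from the data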;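 further: 0% = full FRET control wells and 100% = background wells lacking eIF4GI fragment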
eIF4H inh: inhibitors of RNA binding by human eIF4H; AID 2012; eIF4H fluorescence polarization binding assay; 290,000 compounds, 0.94% hits; inhibition, % at 35 µM; Q15056;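 further: calls also rest on retests at 20 µM and on dose response follow-up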
MLLE-PAM2 inh: blocks PAM2 peptide binding to the PABP1 MLLE domain; P11940; GST-MLLE / FITC-PAM2 fluorescence polarization; inhibition, % at 20 µM; 360,000 compounds, 0.36% hits; in the data active means inhibition above about 35%, passing the limit was not always enough;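 further: plate controls were DMSO wells with GST-MLLE for no effect and wells lacking GST-MLLE protein for full effect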
* hit, by the source's call; u = inconclusive; x = no result given; + = active, no number; [ ] = another dose, or the depositor's remark. Rows were chosen to be rich in hits. Some 1.6% of all compounds tested hit in one or more screens of this group. Unless noted, how the calls were made is not given here.

SMILES	PERK inhibitor	PABP FP inh	eIF4E 4G PPI	eIF4H inh	MLLE-PAM2 inh
CCOC(=O)CNC(=O)CSc1nc(-c2cccc(C)c2)ns1	0.5	12.0	-1.0	4.7	41.1*
Cc1cc(C(=O)COC(=O)c2ccncc2)c(C)n1Cc1ccco1	0.0	8.1*	-5.3	55.0*	-29.1
CCC1=NN2C(=N)/C(=C\c3cccn3-c3ccc(Cl)cc3)C(=O)N=C2S1	-0.2	-7.5	1.0	10.5	-9.3
CCOC(=O)c1c(C)[nH]c(C)c1S(=O)(=O)NC(CC)CN1CCOCC1 (stereo not drawn)	x	64.2*	x	94.5*	1.2
CCOC(=O)C1(CCOc2ccccc2)CCN(Cc2cc(OC)ccc2OC)CC1	x	10.8	x	6.8	10.4
COc1cc(OC)c(S(=O)(=O)Nc2ccccc2NC(=O)CN2CCOCC2)cc1NC(C)=O	0.2	2.8	-0.9	4.6	-12.6
CCOC(=O)c1c(NC(=O)CSc2nnnn2-c2ccc(OC)cc2)sc(C)c1C	1.0	0.3	30.2*	0.9	42.5*
COc1ccc(CN=C(N)N=C(N)N)cc1Cl	0.9	-4.1	6.7	3.3	23.3
CCN1CCN(C(=O)c2cc3cc([N+](=O)[O-])ccc3oc2=O)CC1	0.5	13.5	4.7	0.2	6.7
COc1cccc(/C=C/C(=O)c2ccc(NC3=NCCCS3)cc2)c1	0.2	72.9*	-2.1	+	-9.6
c1cc(-c2ccoc2)n2ccnc2c1	x	x	x	x	47.2*
COC(=O)c1ccccc1NC(=O)CCS(=O)(=O)c1ccc(Br)cc1	-0.8	4.6	11.3	85.9*	-6.3
Cc1cc(C)c(NC(=O)NC(=O)c2cccc(F)c2)c(C)n1	-0.3	9.0	-1.8	-2.9	-8.1
CCN1C(N(C)CCc2cccs2)=N[C@@H](c2ccccc2)C(C(=O)OC)=C1C	x	53.8*	x	-0.1	-100.8
O=C(CCc1ccc(S(=O)(=O)N2CCOCC2)cc1)N/N=C/c1ccc(O)c(O)c1O	0.6	+	15.8	95.5*	33.0
CCC(C)C(=O)N1c2ccccc2C(=C2SC(C(=O)OC)=C(C(=O)OC)S2)C(=S)C1(C)C (stereo not drawn)	-0.1	7.0	1.1	-8.2	46.0*
O=C(N/N=C/C=C/c1ccco1)c1cccnc1	0.6	56.4*	9.2	64.3*	27.4
CCOC(=O)c1c(NC(=O)Cc2ccccc2)sc2c1CCN(CC)C2	x	7.5	x	-4.7	-4.4
Cc1cccc(OCC(=O)N(Cc2cccs2)C2CCS(=O)(=O)C2)c1C (stereo not drawn)	0.1	0.5	-16.4	83.0*	8.6
CC(Sc1nc(N)cc(=O)[nH]1)C(=O)NNC(=O)c1cccc(Cl)c1 (stereo not drawn)	x	x	x	x	11.5
CCOc1ccc(CNC23CN4CN(CN(C4)C2)C3)cc1	1.8	-3.7	2.9	1.7	-3.9
COc1ccc2c(c1)N(C)/C(=C/c1cccc[n+]1C)S2	x	35.0	x	-0.8	-137.9
Nc1c(S(=O)(=O)c2ccccc2)c2nc3ccccc3nc2n1/N=C/c1ccco1	0.2	32.1*	-0.3	64.0	-36.4
CCNC(=O)OCCC12CC3CC(CC(C3)C1)C2	1.3	89.0*	4.3	-11.6	-4.8
Clc1cccc(CNc2ccn3nc(-c4ccccc4Cl)cc3n2)c1	x	x	x	x	-6.9
SMILES	PERK inhibitor	PABP FP inh	eIF4E 4G PPI	eIF4H inh	MLLE-PAM2 inh
CN(C)C(=O)COC(=O)c1ccccc1Sc1ccccc1C#N	0.2	0.5	4.2	-2.0	23.1
CCN(CC(=O)Nc1ccc(OC)cc1)C(=O)CSCc1c(C)noc1C	x	x	x	x	157.9*
CCOc1ccccc1NC(=O)C1CCN(S(=O)(=O)c2cccc3cccnc23)CC1	x	-1.2	57.4*[fluorescence artefact?]	-2.6	10.3
O=C(Nc1ncccn1)C1CCCCC1	0.6	-1.0	-0.1	-0.7	-1.6
CC1CN(Cc2ccccc2)c2nc3c(c(=O)[nH]c(=O)n3C)n2C1 (stereo not drawn)	-1.9	-0.8	83.3*	-1.0	4.4
CC(Nc1cc(N2CCCC2)ccc1[N+](=O)[O-])c1ccccc1 (stereo not drawn)	2.9*	-2.5	1.5	0.1	-7.1
COc1cc(/C=N/NS(=O)(=O)c2ccc(C)cc2)ccc1OCc1ccc(C(=O)O)cc1	2.9*	10.9	0.3	-0.4	-48.3
CCC1CCCCN1C(=S)NC(=O)c1cccc([N+](=O)[O-])c1 (stereo not drawn)	x	4.3	x	-19.0	42.2*
